Measured values: PubChem BioAssay AID743327 (National Center for Advancing Translational Sciences (NCATS), 2014)
Calls of active or inactive are those of the source. Where a call stands in place of a potency, no number is given. Calls come from the whole dose curve. *1 amine or outer side, *2 acyl side, *3 side chain or, on linkers, in order; H or OH if unused. Where a SMILES comes first, the peptide text is derived from it. Bridges are numbered along the chain shown (N, C = ends). Roman numbers before positions name the chains, in order. [ ]: non-standard residue; d: D form. Actinocin(9to1) = Cc1c2oc3c(C)ccc(C(=O)[*:1])c3nc-2c(C(=O)[*:2])c(N)c1=O; NMeV = CN[CH](C(=O)O)C(C)C; Orn = NCCC[C@H](N)C(=O)O; Sar = CNCC(=O)O

Assay: qHTS profiling of Chloroquine Analogs as inhibitors of Plasmodium falciparum (HB3) proliferation
Conditions: P. falciparum HB3 proliferation; series mostly up to 28.7 µM
Text: Plasmodium falciparum is a virulent malarial parasite that kills 1-2 million people worldwide each year. Transmitted by mosquitoes, the sporozoite form of the parasite enters the blood stream to infect hepatocytes, where they become merozoites that infect red blood cells (erythrocytes). Within erythrocytes, merozoites begin a […] cycle of growth and division, after which the parasite is released to infect new red blood cells. Gametocytes, which form within erythrocytes as well, circulate in the bloodstream and are ingested by the mosquito, thereby completing the life cycle. To profile malarial isolates for differential chemical responses and to identify inhibitors of malarial growth, an assay that measures P. falciparum growth and replication within erythrocytes was employed. This assay uses a DNA binding fluorescent dye (SYBR Green) to detect parasite DNA following cell lysis. Because mature erythrocytes lack DNA, only Plasmodium-derived DNA is detected.
The SYBR Green viability assay was adapted from a method described previously (Plouffe et al., 2008). For screening 3 ul culture medium was dispensed into 1536 well black clear bottom plates (Aurora Biotechnologies) using a Multidrop Combi (Thermo Fisher Scientific Inc.), 23 nL compounds in DMSO were added by a pin tool (Kalypsys), and 5 ul of erythrocytes infected with P. falciparum (0.3% parasitemia, 2.5% hematocrit final concentration) were added. The plates were incubated at 37 C in a humidified incubator in 5% CO2 for 72 h, and 2 ul lysis buffer (20 mM Tris HCl, 10 mM EDTA, 0.16% saponin, 1.6% triton X, 10X SYBR Green I supplied as 10,000X […] by Invitrogen) was added to each well. The plates were mixed for 25 sec with gentle shaking and incubated overnight at room temperature in the dark. The following morning, fluorescence intensity at 485(14) nm excitation and 535(25) nm emission wavelengths was measured on an EnVision (Perkin Elmer) plate reader. Plate reads were normalized relative to the control inhibitor (0.29 uM artemisinin) and vehicle (DMSO) wells present on each plate and then corrected by an algorithm using vehicle-only control plates at the beginning and end of the compound plate stack.

Question: Which Potency does the source give for Clc1ccc(COC(Cn2ccnc2)c2ccc(Cl)cc2Cl)c(Cl)c1 (stereo not given) here?
Answer: inactive

Question: Which Potency does the source give for C[C@@H]1Cc2c([nH]c3cc(Cl)c(F)cc23)[C@]2(N1)C(=O)Nc1ccc(Cl)cc12 here?
Answer: inactive

Question: Which Potency does the source give for CCN(CC)CCOCCOC(=O)C(CC)(CC)c1ccccc1 here?
Answer: inactive

Question: For C[N+]1(C)CCC(=C(c2ccccc2)c2ccccc2)CC1, which Potency is on record?
Answer: inactive

Question: Which Potency does the source give for CC(C)C[C@@H]1NC(=O)[C@H](CCCN)NC(=O)[C@H](C(C)C)NC(=O)[C@@H]2CCCN2C(=O)[C@@H](Cc2ccccc2)NC(=O)[C@H](CC(C)C)NC(=O)[C@H](CCCN)NC(=O)[C@H](C(C)C)NC(=O)[C@@H]2CCCN2C(=O)[C@@H](Cc2ccccc2)NC1=O (cyclo(V[Orn]L[dF]PV[Orn]L[dF]P)) here?
Answer: inactive

Question: Which Potency does the source give for O=C(Nc1ccc(Cl)cc1)Nc1ccc(Cl)c(Cl)c1 here?
Answer: 2110 nM (active)

Question: For C/C(=C\c1csc(C)n1)[C@@H]1C[C@@H]2O[C@]2(C)CCC[C@H](C)[C@H](O)[C@@H](C)C(=O)C(C)(C)[C@@H](O)CC(=O)O1, which Potency is on record?
Answer: inactive

Question: For C[C@H]1[C@@H](CCC(=O)Nc2ccc(F)cc2)O[C@@H]2O[C@]3(C)CC[C@@H]4[C@H](C)CC[C@@H]1[C@@]24OO3, which Potency is on record?
Answer: 6.7 nM (active)

Question: For CO[C@H]1O[C@@H]2O[C@@]3(C)CC[C@@H]4[C@@H](C)CC[C@@H]([C@H]1C)[C@@]24OO3, which Potency is on record?
Answer: inactive

Question: With CCCC[C@@H]1C[C@@H](C(=O)NC([C@H](C)Cl)[C@H]2O[C@H](S)[C@H](O)[C@@H](O)[C@@H]2O)N(C)C1 (stereo not given in full) as the compound, how does the Potency read?
Answer: 33.5 nM (active)

Question: For Oc1cc(Cl)ccc1Oc1ccc(Cl)cc1Cl, which Potency is on record?
Answer: 1880 nM (active)

Question: For CNCCCCOc1ccccc1Cc1ccccc1, which Potency is on record?
Answer: inactive

Question: For COc1cccc(CCc2ccccc2OCC(CN(C)C)OC(=O)CCC(=O)O)c1 (stereo not given), which Potency is on record?
Answer: 2980 nM (active)

Question: With Cn1cncc1[C@@](N)(c1ccc(Cl)cc1)c1ccc2c(c1)c(-c1cccc(Cl)c1)cc(=O)n2C as the compound, how does the Potency read?
Answer: inactive

Question: Which Potency does the source give for C[C@@H]1CC[C@H]2[C@@H](C)C(=O)O[C@@H]3OC4(C)CC[C@@H]1C32OO4 (stereo not given in full) here?
Answer: inactive

Question: Which Potency does the source give for Cc1c2oc3c(C)ccc(C(=O)NC4C(=O)NC(C(C)C)C(=O)N5CCCC5C(=O)N(C)CC(=O)N(C)C(C(C)C)C(=O)OC4C)c3nc-2c(C(=O)NC2C(=O)NC(C(C)C)C(=O)N3CCCC3C(=O)N(C)CC(=O)N(C)C(C(C)C)C(=O)OC2C)c(N)c1=O (stereo not given) (I: TVP[Sar][NMeV] / II: TVP[Sar][NMeV]; ester I:1-I:C, II:1-II:C; linker I:N-II:N via Actinocin(9to1); configuration not given here) here?
Answer: inactive

Question: With C[C@@H]1[C@@H](C(=O)C[C@H]2O[C@@H]3O[C@]4(C)CC[C@@H]5[C@H](C)CC[C@@H]([C@H]2C)[C@@]35OO4)O[C@@H]2O[C@]3(C)CC[C@H]4[C@H](C)CC[C@@H]1[C@@]24OO3 as the compound, how does the Potency read?
Answer: inactive

Question: Which Potency does the source give for CCOc1ccccc1O[C@H](c1ccccc1)[C@H]1CNCCO1 here?
Answer: inactive

Question: With CC(CNC1CCCCC1)OC(=O)c1ccccc1 (stereo not given) as the compound, how does the Potency read?
Answer: inactive

Question: With CCCCN(CCCC)CCC(O)c1cc2c(Cl)cc(Cl)cc2c2cc(C(F)(F)F)ccc12 (stereo not given) as the compound, how does the Potency read?
Answer: 5.1 nM (active)

Question: With O=C1C(=O)c2ccccc2C(O)=C1C1CCC(c2ccc(Cl)cc2)CC1 (stereo not given) as the compound, how does the Potency read?
Answer: 0.5 nM (active)

Question: With COc1cc(C=CC(=O)CC(=O)C=Cc2ccc(O)c(OC)c2)ccc1O as the compound, how does the Potency read?
Answer: inactive

Question: For COc1cc2c(Nc3ccc(NC(=O)c4ccccc4)cc3)ncnc2cc1OCCCN1CCOCC1, which Potency is on record?
Answer: inactive

Question: For C[C@H]1[C@@H](OC(=O)CCC(=O)O)O[C@@H]2OC3(C)CC[C@H]4[C@H](C)CC[C@@H]1[C@@]24OO3, which Potency is on record?
Answer: 3 nM (active)

Question: For C=Cc1c(C)c2cc3nc(cc4[nH]c(cc5nc(cc1[nH]2)C(C)=C5CCC(=O)OC)c(CCC(=O)O)c4C)[C@@]1(C)C3=CC=C(C(=O)OC)[C@H]1C(=O)OC, which Potency is on record?
Answer: inactive

Question: For CN1C[C@H](C(=O)N[C@]2(C)O[C@@]3(O)[C@@H]4CCCN4C(=O)[C@H](Cc4ccccc4)N3C2=O)C[C@@H]2c3cccc4[nH]cc(c34)C[C@H]21, which Potency is on record?
Answer: 530 nM (active)

Question: For COCC(=O)O[C@]1(CCN(C)CCCc2nc3ccccc3[nH]2)CCc2cc(F)ccc2[C@@H]1C(C)C, which Potency is on record?
Answer: 1500 nM (active)

Question: Which Potency does the source give for CC(=O)N(O)CCCP(=O)(O)O here?
Answer: 266 nM (active)

Question: For Cc1cccc(C)c1NC(=O)C(C)N (stereo not given), which Potency is on record?
Answer: inactive

Question: With O=C(O)c1cn(C2CC2)c2cc(N3CCNCC3)c(F)cc2c1=O as the compound, how does the Potency read?
Answer: inactive

Question: Which Potency does the source give for C=CCON=C(C[C@H]1O[C@@H]2O[C@]3(C)CC[C@@H]4[C@H](C)CC[C@@H]([C@H]1C)[C@@]24OO3)[C@H]1O[C@@H]2O[C@]3(C)CC[C@H]4[C@H](C)CC[C@@H]([C@@H]1C)[C@@]24OO3 here?
Answer: inactive

Question: For Cc1cccc(C)c1OCC(N)C(C)C (stereo not given), which Potency is on record?
Answer: 18800 nM (active)

Question: Which Potency does the source give for O=C(C[C@@H]1NCCC[C@@H]1O)Cn1cnc2ccccc2c1=O here?
Answer: inactive

Question: For CCN(CC)CCCC(C)Nc1ccnc2cc(Cl)ccc12 (stereo not given), which Potency is on record?
Answer: inactive

Question: With CCCCCCCCCCOc1cc2c(=O)c(C(=O)OCC)c[nH]c2cc1OCC as the compound, how does the Potency read?
Answer: inactive

Question: For C[C@H]1Cc2c([nH]c3cc(Cl)c(F)cc23)[C@@]2(N1)C(=O)Nc1ccc(Cl)cc12, which Potency is on record?
Answer: inactive

Question: Which Potency does the source give for CCOc1ccc(F)cc1C1(O)C(N)=Nc2ccc(Cl)cc21 (stereo not given) here?
Answer: inactive

Question: Which Potency does the source give for C#C[C@]1(O)CC[C@@H]2[C@H]3CCC4=CC(=O)CC[C@H]4[C@H]3C(=C)C[C@@]21CC here?
Answer: 749 nM (active)

Question: Which Potency does the source give for COC(=O)C1C2CC3c4[nH]c5cc(OC)ccc5c4CCN3CC2CC(OC(=O)c2cc(OC)c(OC)c(OC)c2)C1OC (stereo not given) here?
Answer: inactive

Question: Which Potency does the source give for CCCC(=O)O[C@]1(C(=O)CCl)[C@H](C)C[C@@H]2[C@H]3CCC4=CC(=O)C=C[C@]4(C)[C@@]3(F)C(=O)C[C@@]21C here?
Answer: inactive
